Measurements: ChEMBL document CHEMBL3988442, “University of Dundee, Small-Polar-MMV Screening Library” (2021)
For some of these results: Entries with a potency or affinity are not part of this list.

How the values were obtained:
Design in all cases: scale not given: direction of the effect not stated beside the values
[1] = target: Protein translocase subunit SecA (Escherichia coli (strain K12)) (UniProt P10408); assay: Assay to Identify E. coli SecA ATPase Inhibitors; type: functional; conditions: 30 µM
Chain of Protein translocase subunit SecA (Escherichia coli (strain K12)) (P10408 whole entry): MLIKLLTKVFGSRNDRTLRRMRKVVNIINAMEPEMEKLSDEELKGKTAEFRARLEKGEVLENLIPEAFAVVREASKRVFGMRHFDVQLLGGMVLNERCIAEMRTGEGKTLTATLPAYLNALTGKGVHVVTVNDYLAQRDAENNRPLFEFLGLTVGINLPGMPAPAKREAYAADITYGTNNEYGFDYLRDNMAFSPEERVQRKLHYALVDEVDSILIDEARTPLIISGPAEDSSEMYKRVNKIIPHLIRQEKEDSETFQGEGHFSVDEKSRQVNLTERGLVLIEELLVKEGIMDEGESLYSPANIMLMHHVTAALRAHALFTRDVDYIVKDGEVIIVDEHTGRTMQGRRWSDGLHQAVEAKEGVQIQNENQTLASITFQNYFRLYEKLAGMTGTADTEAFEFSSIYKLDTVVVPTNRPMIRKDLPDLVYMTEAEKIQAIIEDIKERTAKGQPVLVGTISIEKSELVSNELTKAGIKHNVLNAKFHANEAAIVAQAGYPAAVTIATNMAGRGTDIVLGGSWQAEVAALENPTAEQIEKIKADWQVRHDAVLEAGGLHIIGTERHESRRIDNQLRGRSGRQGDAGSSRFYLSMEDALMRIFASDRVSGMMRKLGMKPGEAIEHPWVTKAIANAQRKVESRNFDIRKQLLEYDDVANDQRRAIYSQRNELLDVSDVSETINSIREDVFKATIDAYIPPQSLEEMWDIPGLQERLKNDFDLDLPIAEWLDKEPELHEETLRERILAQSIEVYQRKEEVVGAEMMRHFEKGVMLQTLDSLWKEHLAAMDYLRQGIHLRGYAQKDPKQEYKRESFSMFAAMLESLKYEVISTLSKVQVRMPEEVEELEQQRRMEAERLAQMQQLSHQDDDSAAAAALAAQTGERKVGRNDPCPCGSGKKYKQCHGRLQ

[2] = target: T1, Ubiquitin-activating enzyme e1, putative (Leishmania donovani (strain BPK282A1)) (UniProt E9BSI1); assay: Leishmania donovani Ubiquitin Activating Enzyme (LdE1); type: functional; conditions: 30 µM
T1 sequence (whole entry): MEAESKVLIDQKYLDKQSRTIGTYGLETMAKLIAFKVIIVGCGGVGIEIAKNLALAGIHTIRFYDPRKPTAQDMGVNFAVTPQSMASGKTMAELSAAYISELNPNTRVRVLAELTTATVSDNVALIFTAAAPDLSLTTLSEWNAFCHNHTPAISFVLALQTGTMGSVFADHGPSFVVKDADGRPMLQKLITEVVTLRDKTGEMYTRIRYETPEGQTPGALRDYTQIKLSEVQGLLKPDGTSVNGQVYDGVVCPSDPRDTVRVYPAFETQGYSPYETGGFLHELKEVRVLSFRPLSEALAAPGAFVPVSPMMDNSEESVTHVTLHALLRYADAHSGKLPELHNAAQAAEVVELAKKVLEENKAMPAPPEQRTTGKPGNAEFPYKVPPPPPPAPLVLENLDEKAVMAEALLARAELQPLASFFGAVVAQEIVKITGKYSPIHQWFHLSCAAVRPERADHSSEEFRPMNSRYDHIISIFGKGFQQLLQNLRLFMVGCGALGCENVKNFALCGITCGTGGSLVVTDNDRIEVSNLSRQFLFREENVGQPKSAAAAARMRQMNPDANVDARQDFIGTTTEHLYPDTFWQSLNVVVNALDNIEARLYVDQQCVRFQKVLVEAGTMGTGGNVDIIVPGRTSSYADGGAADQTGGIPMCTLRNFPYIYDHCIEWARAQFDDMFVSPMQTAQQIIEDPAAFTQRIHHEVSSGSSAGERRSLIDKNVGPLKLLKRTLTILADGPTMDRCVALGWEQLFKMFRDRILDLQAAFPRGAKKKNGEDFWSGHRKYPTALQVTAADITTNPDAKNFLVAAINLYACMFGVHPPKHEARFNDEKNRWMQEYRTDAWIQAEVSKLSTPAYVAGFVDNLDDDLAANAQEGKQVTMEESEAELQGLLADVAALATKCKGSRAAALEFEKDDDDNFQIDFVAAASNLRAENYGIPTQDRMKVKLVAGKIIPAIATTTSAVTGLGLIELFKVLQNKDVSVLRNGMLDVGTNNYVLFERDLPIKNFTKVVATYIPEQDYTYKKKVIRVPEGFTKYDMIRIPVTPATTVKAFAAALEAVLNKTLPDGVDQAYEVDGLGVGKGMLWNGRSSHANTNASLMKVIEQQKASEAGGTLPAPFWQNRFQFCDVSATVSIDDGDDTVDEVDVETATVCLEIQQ

[3] = target: AMP-activated protein kinase, AMPK (Homo sapiens) (UniProt P54646+O43741+P54619+Q9UGJ0+Q9Y478+Q13131+Q9UGI9); assay: AMP-dependent Kinase enzyme assay. An in vitro enzyme assay that detects ADP turnover that is directly proportional to AMPK activity. This uses naive AMPK that is activated during the assay with MK-8722; type: functional; conditions: 30 µM
[4] = target: Sialic acid-binding Ig-like lectin 9 (Homo sapiens) (UniProt Q9Y336); assay: Hs-Siglec9 ALPHAscreen SOP 20170721; conditions: 10 µM
Chain of Sialic acid-binding Ig-like lectin 9 (Homo sapiens) (Q9Y336 whole entry): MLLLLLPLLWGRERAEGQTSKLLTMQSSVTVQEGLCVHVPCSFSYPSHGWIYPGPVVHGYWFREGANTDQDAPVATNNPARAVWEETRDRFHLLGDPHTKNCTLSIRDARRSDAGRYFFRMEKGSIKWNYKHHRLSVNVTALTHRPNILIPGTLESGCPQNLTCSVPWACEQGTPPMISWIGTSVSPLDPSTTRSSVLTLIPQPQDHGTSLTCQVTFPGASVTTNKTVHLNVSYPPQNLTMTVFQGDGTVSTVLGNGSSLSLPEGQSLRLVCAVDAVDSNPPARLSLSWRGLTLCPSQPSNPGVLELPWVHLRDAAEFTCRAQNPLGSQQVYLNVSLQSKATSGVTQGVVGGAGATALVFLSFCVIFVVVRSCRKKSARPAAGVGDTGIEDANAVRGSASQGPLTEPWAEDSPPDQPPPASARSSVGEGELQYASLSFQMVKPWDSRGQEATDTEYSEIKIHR

[5] = system: Trypanosoma cruzi; assay: Trypanosoma cruzi phosphomannomutase and mannose-1-phosphate guanylyltransferase assay; type: functional; conditions: 10 µM
[6] = target: T2, Arginase-2, mitochondrial (Homo sapiens) (UniProt P78540); assay: in vitro enzyme assay to detect the production of urea directly proportional to the activity of Arginase II; type: functional; conditions: 33.3 µM; further: in the data most compounds retested in dose-response had high values
T2 sequence (whole entry): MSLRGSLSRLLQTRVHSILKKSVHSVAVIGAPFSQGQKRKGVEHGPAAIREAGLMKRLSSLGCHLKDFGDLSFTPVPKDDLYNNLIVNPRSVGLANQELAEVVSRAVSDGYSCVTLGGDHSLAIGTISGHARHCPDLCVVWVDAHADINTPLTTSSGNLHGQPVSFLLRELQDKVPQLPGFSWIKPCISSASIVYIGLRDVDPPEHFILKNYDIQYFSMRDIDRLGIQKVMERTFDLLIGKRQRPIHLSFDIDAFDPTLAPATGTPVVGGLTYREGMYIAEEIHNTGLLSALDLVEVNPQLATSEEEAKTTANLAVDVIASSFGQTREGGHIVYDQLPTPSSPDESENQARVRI

[7] = target: T3, Proteasome subunit beta (Trypanosoma cruzi) (UniProt O96673); assay: Trypanosoma cruzi proteasome chymotrypsin-like activity (TcProtChymo) assay.; further: in the data most compounds retested in dose-response had high values; type: functional; conditions: 9.37 µM
T3 sequence (whole entry): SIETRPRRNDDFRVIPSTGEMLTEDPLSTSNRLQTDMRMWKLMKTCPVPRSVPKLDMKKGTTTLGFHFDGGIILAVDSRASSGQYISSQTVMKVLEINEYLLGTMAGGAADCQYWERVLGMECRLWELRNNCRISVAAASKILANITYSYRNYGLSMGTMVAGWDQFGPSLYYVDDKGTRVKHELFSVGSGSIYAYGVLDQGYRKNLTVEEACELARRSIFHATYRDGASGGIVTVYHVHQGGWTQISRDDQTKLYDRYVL

[8] = species: Homo sapiens; assay: To identify inhibition of the IFN signalling (Jak-Stat) pathway via expression of an eGFP reporter gene under the control of an IFN-stimulated response element (ISRE) containing MxA promoter.; type: functional; conditions: 30 µM
[9] = target: T4, Tyrosyl-tRNA synthetase, putative (Trypanosoma cruzi (strain CL Brener)) (UniProt Q4DSP6); assay: Trypanosoma cruzi tyrosyl tRNA synthetase (TcYRS) _High Tyrosine SOP; type: functional; conditions: 30 µM; further: in the data most compounds retested in dose-response had high values
T4 sequence (whole entry): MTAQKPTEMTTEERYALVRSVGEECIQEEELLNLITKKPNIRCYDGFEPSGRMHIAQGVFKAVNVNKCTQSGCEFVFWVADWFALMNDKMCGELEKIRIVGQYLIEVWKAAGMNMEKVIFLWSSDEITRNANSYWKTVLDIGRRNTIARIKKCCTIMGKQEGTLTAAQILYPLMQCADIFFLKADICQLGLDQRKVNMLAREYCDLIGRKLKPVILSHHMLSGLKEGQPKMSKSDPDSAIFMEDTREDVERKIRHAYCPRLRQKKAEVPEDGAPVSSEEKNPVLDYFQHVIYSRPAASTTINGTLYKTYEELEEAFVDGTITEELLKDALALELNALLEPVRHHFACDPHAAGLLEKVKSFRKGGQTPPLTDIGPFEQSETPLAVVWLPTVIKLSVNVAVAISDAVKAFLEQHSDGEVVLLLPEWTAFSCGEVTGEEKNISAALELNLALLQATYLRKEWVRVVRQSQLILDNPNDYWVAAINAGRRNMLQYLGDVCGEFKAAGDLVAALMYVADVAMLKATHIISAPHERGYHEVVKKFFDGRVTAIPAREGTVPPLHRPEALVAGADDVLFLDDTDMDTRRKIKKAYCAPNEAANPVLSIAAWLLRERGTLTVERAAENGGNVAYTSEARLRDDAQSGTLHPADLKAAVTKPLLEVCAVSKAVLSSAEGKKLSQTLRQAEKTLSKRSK

[10] = target: T4, Tyrosyl-tRNA synthetase, putative (Trypanosoma cruzi (strain CL Brener)); assay: Trypanosoma cruzi tyrosyl tRNA synthetase (TcYRS) SOP; type: functional; conditions: 30 µM
[11] = target: Chromo domain-containing protein 1 (Saccharomyces cerevisiae (strain ATCC 204508 / S288c) (Baker's yeast)) (UniProt P32657); assay: ScCHD-1 Enzyme Inhibition Assay; type: functional; conditions: 30 µM; further: in the data most compounds retested in dose-response had high values
Chain of Chromo domain-containing protein 1 (Saccharomyces cerevisiae (strain ATCC 204508 / S288c) (Baker's yeast)) (P32657 whole entry, the tested form may be a part): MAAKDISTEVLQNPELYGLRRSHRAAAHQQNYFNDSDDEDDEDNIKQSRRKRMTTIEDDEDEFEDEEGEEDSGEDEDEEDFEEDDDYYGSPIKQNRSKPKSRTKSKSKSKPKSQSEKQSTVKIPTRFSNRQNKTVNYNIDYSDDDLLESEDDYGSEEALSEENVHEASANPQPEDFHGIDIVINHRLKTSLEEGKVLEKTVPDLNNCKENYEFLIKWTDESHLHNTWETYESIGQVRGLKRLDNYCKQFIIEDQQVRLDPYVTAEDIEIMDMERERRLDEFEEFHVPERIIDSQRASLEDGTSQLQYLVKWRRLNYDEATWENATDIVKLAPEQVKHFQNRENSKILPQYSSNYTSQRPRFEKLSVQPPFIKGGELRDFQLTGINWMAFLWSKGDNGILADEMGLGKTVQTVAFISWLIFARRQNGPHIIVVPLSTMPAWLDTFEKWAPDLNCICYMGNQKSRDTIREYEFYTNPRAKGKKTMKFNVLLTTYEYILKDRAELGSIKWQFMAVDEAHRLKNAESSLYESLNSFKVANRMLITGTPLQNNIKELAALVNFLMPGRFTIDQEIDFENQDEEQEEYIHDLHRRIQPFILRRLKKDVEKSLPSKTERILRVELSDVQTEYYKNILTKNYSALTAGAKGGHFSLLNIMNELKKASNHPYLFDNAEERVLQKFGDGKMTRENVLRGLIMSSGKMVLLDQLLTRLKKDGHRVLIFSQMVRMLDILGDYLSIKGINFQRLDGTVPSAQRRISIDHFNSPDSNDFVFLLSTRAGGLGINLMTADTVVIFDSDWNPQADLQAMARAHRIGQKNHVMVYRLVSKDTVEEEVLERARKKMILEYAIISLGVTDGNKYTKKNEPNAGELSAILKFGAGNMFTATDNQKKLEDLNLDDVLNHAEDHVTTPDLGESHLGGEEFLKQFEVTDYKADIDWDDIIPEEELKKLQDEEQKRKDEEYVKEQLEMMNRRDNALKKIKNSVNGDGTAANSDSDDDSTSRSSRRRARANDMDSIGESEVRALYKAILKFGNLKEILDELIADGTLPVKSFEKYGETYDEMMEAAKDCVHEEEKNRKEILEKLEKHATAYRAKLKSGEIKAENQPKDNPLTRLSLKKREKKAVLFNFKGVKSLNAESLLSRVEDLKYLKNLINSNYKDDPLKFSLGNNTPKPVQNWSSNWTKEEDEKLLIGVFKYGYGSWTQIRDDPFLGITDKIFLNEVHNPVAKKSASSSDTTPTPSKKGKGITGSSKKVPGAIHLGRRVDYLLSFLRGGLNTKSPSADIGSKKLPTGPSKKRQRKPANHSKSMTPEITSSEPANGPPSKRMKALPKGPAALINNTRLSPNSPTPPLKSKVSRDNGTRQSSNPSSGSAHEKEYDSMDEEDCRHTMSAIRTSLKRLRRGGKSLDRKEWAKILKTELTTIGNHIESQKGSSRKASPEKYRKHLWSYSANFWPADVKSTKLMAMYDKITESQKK

SMILES	Percent Effect [1]	Percent Effect [2]	Percent Effect [3]	Percent Effect [4]	Percent Effect [5]	Percent Effect [6]	Percent Effect [7]	Percent Effect [8]	Percent Effect [9]	Percent Effect [10]	Percent Effect [11]
CCOc1cc(C)nc(N2CCN(Cc3nccn3C)CC2)n1	0.029%	4.17%	-6.46%	13.8%	0.875%	12.4%	11.2%	4.49%	5.26%	7.69%	-4.66%
CNC(=O)c1ccc(OC2CCN(S(C)(=O)=O)CC2)c(Cl)c1	-2.46%	4.17%	-2.06%	-2.97%	0.68%	2.65%	14.7%	24.7%	6.32%	10.3%	-2.92%
c1cnn(CC2CCCN2c2ncnc3sccc23)c1 (stereo not given)	-5.43%	-2.7%	2.65%	6.51%	-2.14%	3.14%	-1.44%	66.4%	2.97%	-25.6%	11.4%
Cc1cnc(CN(Cc2ccccc2)CC(O)c2cccs2)cn1 (stereo not given)	0.271%	5.41%	-2.24%	20.3%	6.35%	41.9%	0.772%	5.39%	-3.23%	6.17%	-11.6%
CSc1ncccc1C(=O)N1C[C@H]2CC[C@@H]1CN(c1ncccn1)C2	-4.71%	7.79%	4.3%	12.7%	1.87%	-31.7%	6.82%	-0.196%	7.53%	11.1%	-5.74%
COc1ccccc1S(=O)(=O)N1CCC(Oc2cccnn2)CC1	-5.78%	-5.48%	-9.71%	-3.66%	-4.11%	-0.909%	3.9%	16.2%	-1.07%	-2.5%	-1.62%
COCCN1CCC2(CC1)CN(C(=O)N(C)C)c1ccc(C)cc12	-5.7%	5.41%	-1.76%	-3.94%	-3.62%	2.23%	6.83%	12.1%	0%	5.13%	0.0767%
COc1cccc(OCc2cc(C(=O)NC[C@H]3CCCN3)n[nH]2)c1	-3.48%	15.3%	-5.03%	30.2%	3.4%	15.4%	7.19%	-6.81%	1.05%	12.8%	-5.02%
CCCC(NC(=O)c1cc(C)ccc1C)c1nnn[nH]1 (stereo not given)	-4.53%	13.3%	-5.34%	20.1%	7.89%	20.8%	11.7%	12.3%	6.01%	13.6%	-1.49%
O=C1CC2(CCCCC2)CC(=O)N1CC(O)COCc1ccc(Cl)cc1 (stereo not given)	-4.15%	-10.8%	-0.127%	-2.3%	-1.66%	-0.744%	-2.66%	2.65%	-2.15%	-6.17%	6.87%
Cc1nn(C)c(C)c1C1CCCN1C(=O)CCCn1cccn1 (stereo not given)	0.0877%	0%	3.67%	-4.76%	-6.07%	10.1%	-2.45%	9.1%	0.493%	-6.17%	1.61%
O=C(NCCN1CCCCC1)c1nc2ccccc2c(=O)[nH]1	4.74%	9.33%	-7.18%	-5.32%	-8.05%	-13.6%	13.7%	-0.00779%	0%	10.3%	-9.94%
CC(C)c1nc(CC(=O)Nc2nc(CN3CCCCCC3)cs2)cs1	-2.6%	-15.6%	-8.27%	-10.6%	13.8%	-4.84%	4.61%	1.12%	10.5%	23.5%	-15.2%
CC(C)c1nn(C)c(N(C)C)c1CNCC(O)c1ccccc1F (stereo not given)	-3.41%	18.2%	-14.7%	3.26%	0.562%	-1.07%	4.39%	10.4%	6.8%	7.32%	-8.47%
Cc1nccn1C1CCCN(C(=O)C2=NN(C)C(=O)CC2)C1 (stereo not given)	-0.962%	18.9%	2.88%	-10.1%	-3.68%	-4.81%	20.9%	23.8%	4.43%	6.17%	-3.99%
CCS(=O)(=O)N1CCc2ccc(NC(=O)Nc3ccc(F)cc3F)cc21	-3.73%	7.79%	2.67%	-0.508%	8.58%	-3.23%	23%	-1.71%	-2.12%	6.41%	-9.26%
CCNC(=O)[C@@H]1C[C@H](NC(=O)c2cncnc2C)CN1CCCSC	-2.84%	5.48%	-7.63%	3.4%	3.17%	-3.59%	9.68%	-11.3%	4.17%	13.6%	-0.349%
CCc1nc(CN2CCCN(c3ncnc4ccccc34)CC2)no1	0.435%	13%	-3.4%	2.9%	4.03%	-12.4%	18.3%	74.7%	3.23%	16.1%	-2.22%
Cc1cc(F)ccc1CN1CCCC2(C1)OCCO2	-1.89%	2.7%	-1.85%	-3.22%	0.391%	1.67%	6.34%	1.71%	2.97%	-3.66%	-3.73%
O=S(=O)(NCC1CCN(c2ccccn2)CC1)c1ccccc1F	-1.81%	23.4%	0.655%	-16.3%	3.25%	-5.81%	12%	14.5%	2.12%	14.1%	-12.6%
